# The source made the active and inactive calls. No stated cut-off is given here; in the data, active means inhibition above about 44%; inactive means the rest.
# Target: Steroidogenic factor 1 (Homo sapiens) (UniProt Q13285)
# Assay: inverse agonism at SF1 nuclear receptor – cell-based, luminescence, high throughput, counter-screen for LRH-1 inverse agonist project (AID 651614);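 further: cells cotransfected with StAR promoter reporter and SF1 expression vector; 0% = vehicle on cells with receptor and 100% = vehicle on cells lacking receptor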
# Conditions: cell-based SF1 luciferase reporter, at 3.6 µM, active compounds read high
# Steroidogenic factor 1 (Homo sapiens), sequence (Q13285 whole entry, looked up): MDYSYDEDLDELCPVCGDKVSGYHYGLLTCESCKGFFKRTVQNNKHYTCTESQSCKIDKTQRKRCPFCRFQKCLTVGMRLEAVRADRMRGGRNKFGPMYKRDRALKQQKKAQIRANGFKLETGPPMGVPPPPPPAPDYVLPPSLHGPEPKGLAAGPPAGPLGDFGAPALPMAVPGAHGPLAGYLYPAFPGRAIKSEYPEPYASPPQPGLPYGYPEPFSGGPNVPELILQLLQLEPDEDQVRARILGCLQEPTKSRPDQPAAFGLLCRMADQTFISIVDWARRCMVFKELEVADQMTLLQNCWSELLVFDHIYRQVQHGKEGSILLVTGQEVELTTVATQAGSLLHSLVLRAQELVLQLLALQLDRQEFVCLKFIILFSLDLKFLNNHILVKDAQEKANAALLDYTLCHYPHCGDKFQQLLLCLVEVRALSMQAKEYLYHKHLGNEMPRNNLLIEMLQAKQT
row,Compound,inhibition
1,CCCCCc1c(CC)ncn1CCc1ccccc1OC,25.2% (inactive)
2,COc1ccccc1-c1cc(NC=O)c2ncc(-c3ccc(S(C)(=O)=O)cc3)n2c1,46.9% (active)
3,C=CC(=O)Nc1cccc(Oc2ncnc3[nH]cc(-c4cnc5ccccc5c4)c23)c1,65.6% (active)
4,COc1ccc(-c2c(C)cc3oc(=O)cc(-c4ccccc4)c3c2C)cc1,45.4% (active)
5,O=C(CCl)N1CCN(S(=O)(=O)Cc2ccccc2)CC1,47.5% (active)
6,CC1C/C(=C\c2cccnc2)C(=O)/C(=C/c2cccnc2)C1 (centres undefined),95.6% (active)
7,COc1ccc(NC(=O)CN2C(=O)NC3(CCCc4ccccc43)C2=O)c(OC)c1 (centres undefined),42% (inactive)
8,O=C(Nc1ccc(S(=O)(=O)N2CCCC2)cc1)c1ccc([N+](=O)[O-])o1,62.7% (active)
9,O=C1C=C(c2ccccc2)OC2(CCCC2)O1,61.2% (active)
10,O=C(CC1C(=O)NCCN1C(=S)Nc1ccccc1)Nc1ccc2c(c1)OCCO2 (centres undefined),63.2% (active)
11,CCOc1ccc(NC(=O)Cn2cc(C(=O)C3CC3)c3ccccc32)cc1,37.5% (inactive)
12,c1ccc2c(c1)CCN(c1ncnc3c1[nH]c1ccccc13)C2,69.5% (active)
13,COc1ccc(Oc2ccc(NC(=O)c3ccccc3C)cc2)cc1,40.1% (inactive)
14,CC1(c2ccc3ccccc3c2)NC(=O)N(CC(=O)N2CCN(Cc3ccc(C#N)cc3)CC2)C1=O (centres undefined),62.4% (active)
15,CCCCCCCn1ccc(=N)cc1,77.7% (active)
16,O=C(Nc1cccnc1)c1ccc([N+](=O)[O-])s1,51% (active)
17,CCS(=O)(=O)N1Cc2cc(C(=O)NCC3CC3)nc(-c3cccc(-c4cccnc4)c3)c2[C@@H]1CCO,41.8% (inactive)
18,CCOC(=O)C1CCN(Cc2cc(Cl)c3ccccc3c2O)CC1,32.9% (inactive)
19,O=[N+]([O-])c1cc2ncccc2c2ncccc12,53.1% (active)
20,Nc1ccc(C(=O)NN2C(=O)[C@H](Cl)C2c2ccc(Cl)cc2)cc1 (some centres undefined),52.1% (active)

row,Compound,inhibition
1,Cc1ccc(C(=O)Sc2cccccc2=O)cc1,98.6% (active)
2,COc1cccc(-c2cnc3c(NC=O)cc(-c4ccc(S(C)(=O)=O)cc4)cn23)c1,52.4% (active)
3,Cc1c(NC(=O)c2ccc([N+](=O)[O-])o2)cccc1-c1nc2ncccc2o1,58.7% (active)
4,NC1=CC(=O)C(=O)c2ccccc21,47% (active)
5,COc1ccccc1NC(=O)c1ccc(NC(=O)COC(=O)C(C)C)cc1,55.7% (active)
6,COc1ccc(CCNC(=O)CSC2=Nc3ccccc3C3=NC(C(C)C)C(=O)N23)cc1OC (centres undefined),53.1% (active)
7,Cc1nc2ccccc2n1Cc1ccc(Cl)cc1,54.1% (active)
8,CCOC(=O)c1ccc(Nc2nc(-c3cccnc3)nc3ccccc23)cc1,41.1% (inactive)
9,COc1cc(C2CC(=O)c3c([nH]c(C(=O)OCCOC(C)C)c3C)C2)cc(OC)c1OC (centres undefined),56.8% (active)
10,COc1ccc(NC(=O)CSc2ncnc3c2cnn3Cc2ccccc2)cc1,62.2% (active)
11,Cc1ccc[n+](CC(=O)Nc2ccc([N+](=O)[O-])cc2)c1,57% (active)
12,Cc1cc(OCC(=O)N2CCC(O)CC2)c2c(C)cc(=O)oc2c1,35.2% (inactive)
13,CC(C)n1c(SCC(=O)Nc2ccc(N3CCOCC3)cc2)nnc1-c1ccco1,45.7% (active)
14,C#CCN(C[C@@H]1[C@@H](OC(=O)NCC2CCCCC2)[C@@H](OC(=O)NCC2CCCCC2)Cn2c(=O)ccc(=O)n21)S(=O)(=O)c1ccc(C)cc1,74.5% (active)
15,Cn1cc(Cl)c(C(=O)OCC(=O)Nc2ccc(S(N)(=O)=O)cc2)n1,50.4% (active)
16,CCOc1ccc(NC(=O)CSc2nc3ccccc3c(=O)n2CCCC(=O)NCC2CCCO2)cc1 (centres undefined),40.1% (inactive)
17,CCOc1ccc(NC(=O)CSc2nnc(CNC(=O)c3cccs3)o2)cc1,59.6% (active)
18,NC(=S)N/N=C/c1ccc(C(F)(F)F)cc1,44.6% (active)
19,O=C(OCC(=O)N1CCN(c2ccccc2)CC1)c1ccc2ccccc2n1,22.3% (inactive)
